According to PubChem BioAssay AID2315 (National Center for Advancing Translational Sciences (NCATS), 2010):
“And” between values parts separate entries of the source, which are not always exact repeats. Identical values can stand only once. The campaign covered roughly 290,000 compounds. About 27,000 (9.3%) were called active. What follows is part of a selection rich in actives, with near analogues and random picks from the rest. Unmarked numbers belong to inactive results. Cut-off read from the data, not from the text of the source: active = inhibition mostly above about 28% (no sharp cut-off); inactive = mostly below about 43%.

Assay: A qHTS for Small Molecule Inhibitors of Shiga Toxin; note: 0% is about no effect
Conditions: Vero cells, Shiga toxin protein synthesis inhibition reporter; at 38.7 µM, hits give high values

Compound	inhibition
Cc1c(CNCCc2ccccc2)c(C(=O)O)c(C)n1-c1ccccc1	-0.721%
NC(=O)c1ccccc1N=Cc1ccc2ccccc2c1	69.3%
CC(CCn1cccn1)NC(=O)CCc1nnc(CCc2ccccc2)o1 (stereo not drawn)	-10.4%
Cc1nn(C)cc1CNC(=O)Nc1ccc(Cl)cc1	58.7% (active)
O=C(c1cc(-c2ccc(O)cc2)on1)N1CCOCC1	62% (active)
COc1ccccc1OCc1ccc(C(=O)NC(C)c2ccccc2)o1 (stereo not drawn)	-4.29%
CCCCNC(=O)CN1C(=O)NC(Cc2ccccc2)(Cc2ccccc2)C1=O	2.69%
Clc1ccc(-c2csc(-c3ccncc3)n2)cc1	78.2% (active)
COC(=O)c1ccc(CNC(=O)C2CCC(=O)N(Cc3cccc(F)c3)C2)cc1 (stereo not drawn)	-2.68%
COc1cccc(NC(=O)CN2CCN(CC(=O)Nc3ccccc3Cl)CC2)c1	-8.02%
COc1ccc(NC(=O)CN2C(=O)COc3ccc(S(=O)(=O)N4CCOCC4)cc32)c(OC)c1	-2.93%
COc1ccc(NC(=O)N2CCCC(C(=O)Nc3ccccc3OC)C2)cc1 (stereo not drawn)	-5.66%
O=Cc1c(NCCc2cccc(F)c2)c2ccccc2[nH]c1=O	-25%
CCn1c(Cc2cccs2)nnc1SCC(=O)c1ccc(C)cc1	41.4% (active)
CCOc1ccc(NC(=O)Nc2ccc(N(C)C(C)=O)cc2)cc1	73.9% (active)
CC(C)(C)OC(=O)NCCCCCC(=O)N/N=C/c1coc2ccccc2c1=O	69.6% (active)
CCCOC1CCCN(C(=O)c2cc(COc3cncc(Cl)c3)on2)C1 (stereo not drawn)	54.4% (active)
O=C(c1ccc(-c2ccccc2)cc1)C1CCCN(C(=O)c2cncs2)C1 (stereo not drawn)	16.3%
CCn1c(SCC(=O)NC2CCCC2)nnc1-c1ccoc1C	-5.62%
Cc1ccc(S(=O)(=O)N[C@@H](Cc2ccccc2)C(=O)N2CCC(C(=O)N[C@H](C(=O)O)C(C)O)CC2)cc1 (stereo partly drawn)	-8.35%
CC1=CCC2C(=O)N(c3cccc(C(=O)NC(C)c4ccccc4)c3)C(=O)C2C1 (stereo not drawn)	-6.84%
COc1cccc(NC(=O)CSc2nnc(Cc3ccc(OC)c(OC)c3)o2)c1	-3.46%
Cc1cc(C(=O)NC2CCN(Cc3ccccc3)CC2)n[nH]1	-10.2%
Cc1cc(/C=N/NC(=O)c2cccnc2)c(C)n1CC(C)C	80.1% (active)

Compound	inhibition
COc1ccc(/C=N/Nc2nc3ccccc3c(=O)[nH]2)cc1	60.8% (active)
CC1CCN(S(=O)(=O)c2ccc3[nH]c(=O)ccc3c2)CC1	-6.16%
CC(=O)N(C)c1ccc(NC(=O)C(F)(F)F)cc1	13.5%
COc1cc2ccccc2cc1C(=O)Nc1nc(C)c(C(C)=O)s1	69.5% (active)
CCCCc1ccc(NC(=O)NCc2cccnc2)cc1	6.04%
O=C(CSc1ccc(/C=N/NC(=O)c2cccc(F)c2)o1)Nc1ccccc1	44.3% (active)
COc1ccc(S(=O)(=O)N2CCOC2CNC(=O)C(=O)NCc2ccncc2)cc1OC (stereo not drawn)	-13.1%
O=C(Nc1ccc(-c2nnc(-c3ccccc3)o2)cc1)C1CCCO1 (stereo not drawn)	93.5% (active)
O=C(CC1C(=O)NCCN1C(=O)c1ccc([N+](=O)[O-])cc1)Nc1cccc(Cl)c1 (stereo not drawn)	-30.7%
C#CC(C)(C)NC(=O)c1cnc(-c2ccccc2)nc1-c1ccccc1	-5.15%
CC(=O)Nc1ccc(NC(=O)CN2C(=O)COc3ccc(S(=O)(=O)N4CCCCC4)cc32)cc1	-6%
COc1cccc(NC(=O)N2CCCC2C(=O)NC2CCCCC2)c1 (stereo not drawn)	-3.54%
CCOC(=O)[C@@H]1[C@H]2COc3ccc(Br)cc3[C@H]2N2C(=O)N(c3ccc(Cl)cc3)C(=O)[C@@]12C	-8.05%
Cc1cc(NC(=O)c2ccco2)c(=O)n(Cc2c(F)cccc2Cl)c1	1.74%
O=C(Nc1ccccc1C(=O)N1CCCCC1)c1ccco1	-5.5%
COc1ccc(-n2cnc3cc(NCc4ccco4)ccc32)cc1	66.3%
CCN1CCN(C(=O)C2CCCN(S(=O)(=O)c3ccc(OC)c(OC)c3)C2)CC1 (stereo not drawn)	11.9%
CCOC(=O)C1(Cc2ccc(Cl)cc2)CCN(C(=O)C2=NNC(=O)CC2)CC1	-6.2%
OC(CNCCc1ccc(Cl)cc1Cl)COc1ccccc1 (stereo not drawn)	2.65%
Cn1c(=O)n(C)c2cc(S(=O)(=O)Nc3ccc(F)cc3)ccc21	0.488%
Cc1ccc(F)cc1NC(=O)c1cccc(N(C)C)c1	116% (active)
NNC(=O)CNC(c1ccccc1)c1cc(Cl)ccc1NC(=O)c1ccccc1 (stereo not drawn)	-4.52%
CC(C)CC(=O)N1CCN(Cc2ccccc2Br)CC1	15.6%
COc1ccc(NC(=S)N2CCCC(CO)C2)c(OC)c1 (stereo not drawn)	-3.35%

Compound	inhibition
O=S(=O)(Nc1cccc(-n2cnnn2)c1)c1cnc(Cl)c(Cl)c1	-9.74%
Cn1c(=NC(=O)c2ccc3c(c2)OCCO3)sc2cc(S(C)(=O)=O)ccc21	2.16%
CC(C)Oc1ccc(C(CC(=O)N2CCOCC2)C(C)C)cc1 (stereo not drawn)	5.33%
CC1(C)Cc2c(sc(NC(=O)C(=O)NCC3CCCO3)c2C(=O)O)CO1 (stereo not drawn)	-2.38%
COc1ccc(N2CCN(CCNC(=O)Nc3cc(Cl)ccc3Cl)CC2)cc1	4.24%
O=C(CCOc1ccccc1)NCc1ccccc1	-3.66%
Cc1ccnc(N2C(=O)c3ccc([N+](=O)[O-])cc3C2=O)c1	2.61%
CC(C)N(Cc1nc(-c2ccc3c(c2)OCO3)no1)CC1CCC(=O)N1 (stereo not drawn)	-4.06%
O=C(NNC(=O)C(O)c1ccccc1)NC1CCCCC1 (stereo not drawn)	-13.5%
COc1ccc(Nc2oc(-c3ccccc3Cl)nc2C#N)cc1	20.6%
Cc1ccc(C(=O)NCCNC(=O)c2ccccc2)cc1	-8.28%
CN(C(=O)COc1ncnc2c1cnn2-c1ccccc1)C1CCCCC1	20.6%
Cc1nc(-c2ccc(Cl)cc2)sc1C(=O)CBr	52.5% (active)
CN1CN(C)c2ccc([N+](=O)[O-])c3cccc1c23	4.19%
CCN1C(=NCCc2cccnc2)N[C@@H](c2ccccc2)[C@H](C(=O)OC)[C@H]1C	12.2% and -9.8%
O=C(C1CC(=O)N(c2ccc(Br)cc2)C1)N1CCCC1 (stereo not drawn)	-22.5%
O=C(c1ccco1)N1CCN(Cc2cccc(C(F)(F)F)c2)CC1	-13.9%
CCOc1cc(-c2noc(CCCC(=O)NC3CCCCC3)n2)ccc1OC	-9.28%
Cc1[nH]n(-c2ccc([N+](=O)[O-])cc2)c(=O)c1C=NCCN1CCN(C(=O)c2ccccc2F)CC1	-12.7%
CS(=O)(=O)n1nc(-c2ccccc2)nc1NCc1ccco1	7.12%
COc1ccc(C(=O)/C=C/Nc2ccccn2)cc1	-2.27%
Cc1nonc1C1CCCN1C(=O)c1cc(COc2cccc(C(F)(F)F)c2)on1 (stereo not drawn)	23.7%
O=c1onc(-c2c(F)cccc2F)n1-c1ccccc1Cl	-3.28%
NC(=S)N/N=C/c1coc2cc(Cl)ccc2c1=O	5.66%

Compound	inhibition
COc1ccc(-n2c(=O)[nH]c3cc(C(=O)NCCc4ccc(OC)c(OC)c4)ccc3c2=O)c(OC)c1	3.16%
CSc1cccc(NC(=O)C2CCCN2S(=O)(=O)c2ccc3c(c2)CCC(=O)N3)c1 (stereo not drawn)	25.9% (active)
COc1ccc(-c2nnc3n2CCCCC3)cc1	5.25%
O=C(NCc1ccccc1Cl)C1CCN(c2ncnc3c2nc2n3CCCCC2)CC1	-9.78%
C/C(=N\NC(=O)C1(C)CC1(Br)Br)c1ccc(C)cc1C (stereo not drawn)	-7.42%
Cc1nn(C)c(C(=O)NNC(=S)NC2CCCCC2)c1Cl	14.6%
CCC(C)NCC(=O)Nc1ccc([N+](=O)[O-])cc1C(=O)Nc1ccccc1F (stereo not drawn)	13%
COCCNC(=O)COc1ccc(N(C)S(=O)(=O)c2ccc3ccccc3c2)cc1	-8.35%
COCCCNC(=O)Cc1ccc(-n2c(C)nc3cccnc32)cc1	1.73%
COC(=O)c1cc(NC(=O)c2cc(C(C)(C)C)nn2Cc2cccc(C)c2)ccc1N1CCOCC1	-6.65%
CCOc1ccc(OCC(=O)Nc2c3c(nn2C(C)(C)C)CS(=O)(=O)C3)cc1	-5.61%
CCc1ccc2c(c1)C1(NN=C(c3ccccc3)S1)C(=O)N2 (stereo not drawn)	105% (active)
CC/C(=N\NC(=O)c1ccccc1O)c1c(O)n(Cc2ccccc2)c(=O)[nH]c1=O	58.6% (active)
CC1CCc2c(sc3nc4n(c(=O)c23)CCS4)C1 (stereo not drawn)	33.9%
Cc1ccccc1NC(=O)CN1C(=O)N/C(=C\c2cccn2-c2cccc(C(=O)O)c2)C1=O	-13.8%
Cc1cccnc1NC(=O)c1cccc(S(=O)(=O)N2CCN(c3ccc(F)cc3)CC2)c1	-9.4%
Cc1nn(-c2ccccc2)c(-n2cccc2)c1C(=O)O	-10.5%
COc1cccc(CC(=O)Nc2ccc(-c3csc(C)n3)cc2)c1	28.8% (active)
CCCC(=O)N1CCC(CCC(=O)NC2CC2)CC1	14.8%
CCc1ccc(NC(=O)C(=O)NNC(=O)c2cccs2)cc1	39.1% (active)
CNc1nc(-c2ccccc2)cc(-c2ccccc2)n1	1.28%
